Source: PubChem BioAssay (Tox21)
Records with an inconclusive call do not appear. Activity calls are given as the source filed them. Unless noted, calls follow the shape of the dose curve; as a rule, active = well fitted curve in the direction sought with a large enough effect in the repeat runs; inconclusive = weak or mixed curves; inactive = no such curve, though single readings can be large; an effect the other way counts as inactive or inconclusive.

Tests used:
[1] = qHTS RealTime-Glo MT Cell Viability Assay in HEK293 cells - 0 hour (AID 1224880); also: top concentration of the series differs between compounds; nearly all actives have a fitted effect of over 45% in size
Outline: (§1)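 Real-time viability in HEK293: signal arises when living cells convert a prosubstrate for NanoLuc in the medium, so luminescence tracks viable cell number. Compound (23 nL, DMSO) added 5 h post-seeding; kinetic reads at 0–40 h, 37 C.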

[2] = A CellTox Green Cytotoxicity Assay to monitor cytotoxicity in HepG2 cells - 0 hour (AID 1224882); also: nearly all actives have a fitted effect of over 35% in size
Outline: (§2)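 Cells and non-lytic dye reagent are dispensed together (600 HepG2 cells/well) and incubated 5 h before DMSO compound transfer. Kinetic fluorescence is then recorded in the same wells during 40 h at 37 C.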

[3] = A CellTox Green Cytotoxicity Assay to monitor cytotoxicity in HEK293 cells - 8 hour (AID 1224884); also: nearly all actives have a fitted effect of over 35% in size; also: potency is read from the fitted curve at half-maximal effect
Outline: (§3)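 Cells (HEK293, 600/well) and dye reagent are dispensed together. After 5 h at 37 C, 23 nL compound is pinned in. Plates stay at 37 C for 40 h with fluorescence read at 0h, 8h, 16h, 24h, 32h and 40h.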

[4] = qHTS RealTime-Glo MT Cell Viability Assay in HepG2 cells - 16 hour (AID 1224885); also: nearly all actives have a fitted effect of over 50% in size; also: potency is read from the fitted curve at half-maximal effect
Outline: (§4)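 Viability was tracked continuously by NanoLuc luminescence from prosubstrate reduced by living HepG2 cells, at successive time points over 40 h of compound exposure. Cells with reagent were preincubated 5 h at 37 °C before compound addition.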

[5] = qHTS RealTime-Glo MT Cell Viability Assay in HEK293 cells - 8 hour (AID 1224887); also: top concentration of the series differs between compounds; nearly all actives have a fitted effect of over 50% in size
Outline: as §1

[6] = A CellTox Green Cytotoxicity Assay to monitor cytotoxicity in HEK293 cells - 16 hour (AID 1224888); also: nearly all actives have a fitted effect of over 35% in size; also: potency is read from the fitted curve at half-maximal effect
Outline: as §3

[7] = qHTS RealTime-Glo MT Cell Viability Assay in HepG2 cells - 0 hour (AID 1224889); also: nearly all actives have a fitted effect of over 50% in size; also: potency is read from the fitted curve at half-maximal effect
Outline: as §4

[8] = A CellTox Green Cytotoxicity Assay to monitor cytotoxicity in HepG2 cells - 8 hour (AID 1224890); also: nearly all actives have a fitted effect of over 45% in size; also: potency is read from the fitted curve at half-maximal effect
Outline: as §2

[9] = qHTS assay to identify small molecule antagonists of the androgen receptor (AR) signaling pathway using the MDA cell line in the presence of 0.5 nM R1881 - cell viability counter screen (AID 1259242); also: nearly all actives have a fitted effect of over 45% in size; also: potency is read from the fitted curve at half-maximal effect
Outline: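 Steps: plate MDA-kb2 cells, rest 5 hr at 37C without CO2; pin in compounds in DMSO; add R1881 to 0.5 nM final; incubate 16 hr; add CellTiter-Fluor, 30 min; read fluorescence.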

[10] = target: Estrogen receptor (Homo sapiens) (UniProt P03372); experiment: qHTS assay to identify small molecule antagonists of the estrogen receptor alpha (ER-alpha) signaling pathway using the BG1 cell line in the presence of 0.1 nM 17-beta-estradiol (AID 1259244); also: nearly all actives have a fitted effect of over 50% in size; also: potency is read from the fitted curve at half-maximal effect
Sequence of Estrogen receptor (Homo sapiens) (P03372 whole entry, looked up): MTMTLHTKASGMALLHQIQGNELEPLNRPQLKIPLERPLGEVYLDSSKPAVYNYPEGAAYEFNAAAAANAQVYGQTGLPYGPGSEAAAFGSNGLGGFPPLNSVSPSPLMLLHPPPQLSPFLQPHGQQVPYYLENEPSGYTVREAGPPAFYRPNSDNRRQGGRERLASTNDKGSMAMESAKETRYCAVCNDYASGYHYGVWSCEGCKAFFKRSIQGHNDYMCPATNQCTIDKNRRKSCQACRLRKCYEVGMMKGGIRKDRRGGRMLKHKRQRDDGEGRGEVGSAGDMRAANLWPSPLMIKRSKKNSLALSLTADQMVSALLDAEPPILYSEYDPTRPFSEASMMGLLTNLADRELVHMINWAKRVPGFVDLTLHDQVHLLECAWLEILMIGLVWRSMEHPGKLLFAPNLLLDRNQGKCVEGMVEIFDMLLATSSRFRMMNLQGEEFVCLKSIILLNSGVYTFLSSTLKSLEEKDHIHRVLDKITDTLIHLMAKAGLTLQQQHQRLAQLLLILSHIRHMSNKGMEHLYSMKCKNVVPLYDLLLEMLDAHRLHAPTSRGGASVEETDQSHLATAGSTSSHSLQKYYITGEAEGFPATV
Outline: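 Antagonist mode: compounds in DMSO are pinned onto VM7Luc4E2 reporter cells, 0.1 nM final 17beta-estradiol is added, and after 22 h at 37C luciferase luminescence is measured with ONE-Glo.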

[11] = qHTS assay to identify small molecule phospholipidosis (PLD) inducers (AID 1259344; active = well fitted curve in the direction sought with a large enough effect; an effect the other way counts as inactive or inconclusive)
Outline: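 Cells (HepG2, 900 per well) attach for 4 h, receive LipidTOX Red and compound together, incubate 24 h at 37 C, are fixed 30 min with paraformaldehyde/Hoechst, then imaged at one site per well.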

[12] = qHTS assay to identify small molecule HDAC inhibitors (AID 1259364);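 also: wild-type HCT-116 cells with endogenous class I/II HDAC activity; top concentration of the series differs between compounds; nearly all actives have a fitted effect of over 45% in size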
Outline: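 Cells (HCT-116, wild type) are seeded at 1,500 per well, incubated overnight, treated with compound in DMSO for 2 hr, then developed with HDAC-Glo I/II reagent for 30 min at room temperature.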

[13] = qHTS assay to identify small molecule HDAC inhibitors - cell viability counter screen (AID 1259365)
Outline: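 HCT-116 wild-type, overnight attachment; 2hr drug exposure, 37C; CellTiter-Glo luminescent ATP readout after 30min RT.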

[14] = qHTS assay to identify small molecule agonists of the sonic hedgehog signaling (Shh) pathway - cell viability counter screen (AID 1259366); also: nearly all actives have a fitted effect of over 50% in size; also: potency is read from the fitted curve at half-maximal effect
Outline: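 Compounds in DMSO were pin-transferred onto 3T3 Gli1-Luc cells that had settled 4hr; plates then stood 24hr at 37C and 5% CO2. One hour before the end, CellTiter-Fluor was added and fluorescence recorded.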

[15] = A CellTox Green Cytotoxicity Assay to monitor cytotoxicity in HEK293 cells - 32 hour (AID 1224881); also: nearly all actives have a fitted effect of over 40% in size; also: potency is read from the fitted curve at half-maximal effect
Outline: as §3

[16] = qHTS assay to identify small molecule antagonists of the sonic hedgehog signaling (Shh) pathway - cell viability counter screen (AID 1259367); also: nearly all actives have a fitted effect of over 55% in size; also: potency is read from the fitted curve at half-maximal effect
Outline: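 Cytotoxicity was assessed in parallel with Shh reporter activity by measuring live-cell protease fluorescence (CellTiter-Fluor) in NIH/3T3 cells stably carrying Gli1-Luc, treated with compound under conditioned medium stimulation for 23 hr plus 1 hr reagent incubation.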

[17] = A CellTox Green Cytotoxicity Assay to monitor cytotoxicity in HepG2 cells - 32 hour (AID 1224883); also: nearly all actives have a fitted effect of over 50% in size; also: potency is read from the fitted curve at half-maximal effect
Outline: as §2

[18] = qHTS RealTime-Glo MT Cell Viability Assay in HEK293 cells - 24 hour (AID 1224886); also: nearly all actives have a fitted effect of over 50% in size; also: potency is read from the fitted curve at half-maximal effect
Outline: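 Viability tracked continuously by luminescence as live cells reduce a prosubstrate for NanoLuc; HEK293 cells preincubated 5 h, compound-treated at 37 C, and read at 0, 8, 16, 24, 32 and 40 h.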

[19] = target: Androgen receptor (Homo sapiens) (UniProt P10275); experiment: qHTS assay to identify small molecule antagonists of the androgen receptor (AR) signaling pathway using the MDA cell line in the presence of 0.5 nM R1881 (AID 1259243); also: nearly all actives have a fitted effect of over 50% in size; also: potency is read from the fitted curve at half-maximal effect
Sequence of Androgen receptor (Homo sapiens) (P10275 whole entry, looked up): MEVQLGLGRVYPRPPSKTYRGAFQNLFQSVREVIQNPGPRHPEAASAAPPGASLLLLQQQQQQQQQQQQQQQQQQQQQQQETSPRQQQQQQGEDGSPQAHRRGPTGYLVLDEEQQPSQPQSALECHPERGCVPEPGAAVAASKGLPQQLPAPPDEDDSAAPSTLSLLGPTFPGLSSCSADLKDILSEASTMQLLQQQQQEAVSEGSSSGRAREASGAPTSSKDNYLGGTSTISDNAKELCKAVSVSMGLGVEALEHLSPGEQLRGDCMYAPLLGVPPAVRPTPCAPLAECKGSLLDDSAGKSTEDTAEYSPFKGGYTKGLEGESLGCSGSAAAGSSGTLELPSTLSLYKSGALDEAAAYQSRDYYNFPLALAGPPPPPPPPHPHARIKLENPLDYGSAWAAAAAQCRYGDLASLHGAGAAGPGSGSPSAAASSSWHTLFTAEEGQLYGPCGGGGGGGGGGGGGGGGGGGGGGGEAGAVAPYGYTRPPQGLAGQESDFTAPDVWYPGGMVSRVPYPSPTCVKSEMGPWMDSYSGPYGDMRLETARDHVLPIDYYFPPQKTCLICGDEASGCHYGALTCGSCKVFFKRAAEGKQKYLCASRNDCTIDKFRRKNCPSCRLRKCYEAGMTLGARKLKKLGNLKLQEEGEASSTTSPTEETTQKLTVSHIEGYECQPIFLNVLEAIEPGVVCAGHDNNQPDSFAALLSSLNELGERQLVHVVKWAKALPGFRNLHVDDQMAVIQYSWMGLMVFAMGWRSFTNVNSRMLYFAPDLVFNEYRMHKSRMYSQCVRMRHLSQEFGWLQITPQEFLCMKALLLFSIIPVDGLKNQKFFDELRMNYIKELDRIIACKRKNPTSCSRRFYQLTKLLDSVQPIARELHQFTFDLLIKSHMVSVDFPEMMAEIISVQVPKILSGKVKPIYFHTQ
Outline: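 Stably transfected MDA-kb2 cells express luciferase from an MMTV promoter bearing both AR and GR response elements. Compounds plus 0.5 nM R1881 (final) were incubated 16 hr at 37C without CO2, then luminescence measured.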

[20] = qHTS assay to identify small molecule antagonists of the estrogen receptor alpha (ER-alpha) signaling pathway using the BG1 cell line in the presence of 0.1 nM 17-beta-estradiol - cell viability counter screen (AID 1259241); also: nearly all actives have a fitted effect of over 40% in size
Outline: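 Following 5 days in phenol red-free medium with charcoal-stripped serum, VM7Luc4E2 cells received test compounds alongside 0.1 nM 17beta-estradiol (final) at 37C for 22 hr. Live cells were then quantified via protease-substrate fluorescence.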
% is scaled to controls: 0 for no effect and ±100 for the full control effect.

CC[C@H]1C[C@H]2[C@@H]3CCC4=CC(=O)CC[C@@H]4[C@H]3CC[C@]2(C)[C@H]1O
inactive: Potency [1] | Potency [2] | Potency [3] | Potency [4] | Potency [5] | Potency [6] | Potency [7] | Potency [8] | Potency [9] | Potency [10] | PLD induction [11] 1.62% [at 7.66 µM] | Potency [12] | Potency [13] | Potency [14]

CC(C)(C)c1cc([N+](=O)[O-])cc([N+](=O)[O-])c1O
inactive: Potency [15] | Potency [2] | Potency [4] | Potency [5] | Potency [6] | Potency [13]
active: Potency [9] 12.2 µM | Potency [14] 21.6 µM | Potency [16] 24.3 µM

CC1CC(CC2CCC(N)C(C)C2)CCC1N (stereo not drawn)
active: Potency [18] 44.4 µM
inactive: Potency [1] | Potency [2] | Potency [17] | Potency [3] | Potency [4] | Potency [5] | Potency [6] | Potency [7] | Potency [8] | Potency [19] | Potency [10] | Potency [12] | Potency [13]

O=C(O)C(F)(F)C(F)(F)C(F)(F)C(F)(F)C(F)(F)C(F)(F)C(F)(F)C(F)(F)C(F)(F)C(F)(F)F
inactive: Potency [1] | Potency [15] | Potency [3] | Potency [4] | Potency [18] | Potency [5] | Potency [6] | Potency [20] | Potency [9] | Potency [12] | Potency [13] | Potency [14] | Potency [16]

C=CC[C@]1(O)CC[C@H]2[C@@H]3CCC4=CC(=O)CCC4=C3C=C[C@@]21C
inactive: Potency [1] | Potency [2] | Potency [17] | Potency [3] | Potency [6] | Potency [8] | Potency [12] | Potency [13]
active: Potency [18] 19 µM

CC(c1ccc(O)cc1)(c1ccc(O)cc1)c1ccc(O)cc1
inactive: Potency [15] | Potency [2] | Potency [17] | Potency [3] | Potency [4] | Potency [6] | Potency [8] | Potency [9] | Potency [12] | Potency [13]
active: Potency [14] 61.1 µM

COC(=O)C(C)N(C(=O)Cc1ccccc1)c1c(C)cccc1C (stereo not drawn)
inactive: Potency [15] | Potency [2] | Potency [3] | Potency [4] | Potency [6] | Potency [8] | Potency [10] | Potency [12] | Potency [13] | Potency [14] | Potency [16]
active: Potency [7] 21.9 µM

Clc1cc(C(Cl)(Cl)Cl)cnc1Cl
active: Potency [17] 34.7 µM
inactive: Potency [1] | Potency [2] | Potency [3] | Potency [4] | Potency [6] | Potency [7] | Potency [8] | Potency [12] | Potency [13] | Potency [14] | Potency [16]

Oc1ccc(Cl)c(Cl)c1Cl
inactive: Potency [1] | Potency [15] | Potency [2] | Potency [3] | Potency [4] | Potency [5] | Potency [6] | Potency [7] | Potency [8] | Potency [20] | Potency [9] | Potency [12] | Potency [13] | Potency [14] | Potency [16]

Clc1ccc(C(OCCN2CCCCC2)c2ccccc2)cc1 (stereo not drawn)
inactive: Potency [2] | Potency [3] | Potency [4] | Potency [5] | Potency [6] | Potency [7] | Potency [8] | Potency [9] | Potency [10] | outcome [11] | Potency [12] | Potency [13] | Potency [14]

O=C1NCN(c2ccccc2)C12CCN(CCCOc1ccc(F)cc1)CC2
inactive: Potency [1] | Potency [15] | Potency [2] | Potency [3] | Potency [4] | Potency [5] | Potency [6] | Potency [7] | Potency [20] | Potency [9] | outcome [11] | Potency [12] | Potency [13] | Potency [16]
active: Potency [10] 7.5 µM

Sc1ccccc1Cl
inactive: Potency [1] | Potency [15] | Potency [3] | Potency [4] | Potency [18] | Potency [5] | Potency [6] | Potency [7] | Potency [9] | Potency [19] | Potency [12] | Potency [13] | Potency [14] | Potency [16]

O=C1c2ccccc2C(=O)C1C(=O)C(c1ccccc1)c1ccccc1
inactive: Potency [15] | Potency [2] | Potency [17] | Potency [3] | Potency [4] | Potency [18] | Potency [5] | Potency [6] | Potency [8] | Potency [20] | Potency [9] | outcome [11] | Potency [12] | Potency [13] | Potency [14] | Potency [16]

II
active: Potency [15] 38.9 µM | Potency [17] 38.9 µM | Potency [3] 34.7 µM | Potency [4] 27.5 µM | Potency [6] 38.9 µM | Potency [8] 38.9 µM
inactive: Potency [2] | Potency [18] | Potency [5] | Potency [20] | Potency [9] | Potency [19] | Potency [13] | Potency [14] | Potency [16]

O=S1OC[C@@H]2[C@H](CO1)[C@]1(Cl)C(Cl)=C(Cl)[C@@]2(Cl)C1(Cl)Cl (stereo partly drawn)
inactive: Potency [1] | Potency [2] | Potency [7] | Potency [20] | Potency [9] | Potency [10] | Potency [12] | Potency [13] | Potency [14] | Potency [16]
active: Potency [19] 48.6 µM
